Results: PubChem BioAssay (NCI)
This is part of a sample that, as a whole, favours compounds with a hit. Of some 83,000 tested, about 20% had one in any assay.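 Plates (96-well) were seeded with cells, treated with compound at one concentration, and incubated for 48 hours before percent growth was determined.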 Activity calls are given as the source filed them. The calls were made as follows: active = growth percent below 10; inactive = the rest.

Legend:
Assay in all cases: NCI-60 one-dose screen, 48 h (100 = growth as untreated, 0 = no growth, -100 = all killed)
Settings in all cases: 10 µM unless noted
HCT-15 colon = test system: HCT-15 colon
HT29 colon = test system: HT29 colon
SNB-75 CNS = test system: SNB-75 CNS
SNB-19 CNS = test system: SNB-19 CNS
U251 CNS = test system: U251 CNS
PC-3 prostate = test system: PC-3 prostate
UACC-62 melanoma = test system: UACC-62 melanoma
LOX IMVI melanoma = test system: LOX IMVI melanoma
SK-MEL-28 melanoma = test system: SK-MEL-28 melanoma

Measured: growth

COc1ccc(C2Nc3c(c(C(C)(C)C)nn3-c3ccccc3)C(=O)CS2)cc1 (stereo unspecified)
inactive: HCT-15 colon 97.7% | HT29 colon 86.7% | SNB-75 CNS 89.2% | SNB-19 CNS 98.8% | U251 CNS 102% | PC-3 prostate 79.5% | UACC-62 melanoma 80% | LOX IMVI melanoma 94.5% | SK-MEL-28 melanoma 113%

OCc1ccc(N2CCc3cccc(F)c3C2)cc1Cl
inactive: HCT-15 colon 88.9% [0.1 µM] | HT29 colon 16.2% [0.1 µM] | SNB-75 CNS 108% [0.1 µM] | SNB-19 CNS 85.2% [0.1 µM] | U251 CNS 53.5% [0.1 µM] | PC-3 prostate 89.1% [0.1 µM] | LOX IMVI melanoma 105% [0.1 µM] | SK-MEL-28 melanoma 113% [0.1 µM]
active: UACC-62 melanoma -11.2% [0.1 µM]

Oc1ccccc1-c1nnc(CNc2ccc(Cl)cc2)o1
active: UACC-62 melanoma 8.19% | LOX IMVI melanoma 7.71%
inactive: HCT-15 colon 20.7% | HT29 colon 39.7% | SNB-75 CNS 50.3% | SNB-19 CNS 41.9% | U251 CNS 16% | PC-3 prostate 34.5% | SK-MEL-28 melanoma 32.2%

COc1ccc(O)c(N=Nc2nccs2)c1
inactive: HCT-15 colon 67.3% | HT29 colon 79.7% | SNB-75 CNS 91% | SNB-19 CNS 94.9% | U251 CNS 54.4% | PC-3 prostate 67.3% | UACC-62 melanoma 89.8% | LOX IMVI melanoma 60.9% | SK-MEL-28 melanoma 115%

CC(=O)NCC1c2c(n(C)c3c(Cl)c(Cl)ccc23)C(=O)NC1(C)C (stereo unspecified)
inactive: HCT-15 colon 102% | HT29 colon 108% | SNB-75 CNS 87.7% | SNB-19 CNS 102% | U251 CNS 94.7% | PC-3 prostate 91% | UACC-62 melanoma 94.4% | LOX IMVI melanoma 95% | SK-MEL-28 melanoma 111%

COc1ccc(-c2cc(=O)c3c(OC)c4ccoc4cc3o2)cc1
inactive: HCT-15 colon 92.4% | HT29 colon 82.1% | SNB-75 CNS 104% | SNB-19 CNS 82.4% | U251 CNS 92.5% | PC-3 prostate 86.1% | UACC-62 melanoma 98.4% | LOX IMVI melanoma 95.1% | SK-MEL-28 melanoma 118%

CCCOc1cc2ccccc2cc1C(=O)Nc1nc(NC)c2c(ccc3nccc32)[nH]1
active: HCT-15 colon -50% | HT29 colon -73.1% | SNB-75 CNS -87.1% | SNB-19 CNS -78.8% | U251 CNS -85.5% | PC-3 prostate -51.5% | UACC-62 melanoma -77.3% | LOX IMVI melanoma -81% | SK-MEL-28 melanoma -84.4%

CCCCn1c(-c2ccc(C(=O)O/N=C(\N)c3ccc4c(c3)OCO4)cc2)nc(-c2ccccc2)c1-c1ccccc1
active: SNB-75 CNS -15.4% | LOX IMVI melanoma -72.5%
inactive: HCT-15 colon 19.4% | HT29 colon 19.7% | SNB-19 CNS 58.8% | U251 CNS 45% | PC-3 prostate 42.5% | UACC-62 melanoma 67.9% | SK-MEL-28 melanoma 76.9%

COc1ccc(/C=N/C2=C(C#N)C(c3ccc(N(C)C)cc3)c3ccc4ccccc4c3O2)cc1 (stereo unspecified)
active: SNB-75 CNS -7.87%
inactive: HCT-15 colon 38.7% | HT29 colon 48.4% | SNB-19 CNS 68% | U251 CNS 71.1% | PC-3 prostate 52.5% | UACC-62 melanoma 48.3% | LOX IMVI melanoma 37.3% | SK-MEL-28 melanoma 74.4%

C#CC(F)(F)[C@]1(O)CC[C@H]2[C@@H]3CCC4=CC(=O)CCC4=C3[C@@H](c3ccc(C4CC4)cc3)C[C@@]21C
active: HT29 colon -63.9% | SNB-75 CNS -15.9% | U251 CNS -32.2% | PC-3 prostate -53.8% | LOX IMVI melanoma -84.6%
inactive: HCT-15 colon 59.3% | SNB-19 CNS 46.1% | UACC-62 melanoma 26.7% | SK-MEL-28 melanoma 90.2%

COc1cc(/C=C/c2cc(/C=C/c3ccc(O)c(OC)c3)n(-c3c(C)cccc3C)c(=O)n2)ccc1O
inactive: SNB-19 CNS 13.9%
active: HCT-15 colon 8.19% | HT29 colon -37.8% | SNB-75 CNS -12.4% | U251 CNS 2.81% | PC-3 prostate -2.22% | UACC-62 melanoma -11.3% | LOX IMVI melanoma 0.0749% | SK-MEL-28 melanoma 0.867%

Nc1nc2ccc3[nH]ncc3c2c2c1CCCC2
inactive: UACC-62 melanoma 10.9%
active: HCT-15 colon 3.93% | HT29 colon 5.02% | SNB-75 CNS -46.9% | SNB-19 CNS 8.98% | U251 CNS 8.3% | PC-3 prostate 3.35% | LOX IMVI melanoma -9.24% | SK-MEL-28 melanoma 9.47%

C[n+]1ccccc1/C=C/c1ccc2cccc(O)c2n1
inactive: HCT-15 colon 106% | HT29 colon 101% | SNB-75 CNS 86.8% | SNB-19 CNS 97% | U251 CNS 100% | PC-3 prostate 94.7% | UACC-62 melanoma 105% | LOX IMVI melanoma 104% | SK-MEL-28 melanoma 95.7%

CCN=C1C=CC(=C(c2ccc(N)cc2)c2ccc(N(CC)CC)c(C)c2)C=C1
active: HCT-15 colon 7.26% | HT29 colon 5.82% | SNB-75 CNS -28.4% | U251 CNS -19% | PC-3 prostate -5.29% | UACC-62 melanoma -36.6% | LOX IMVI melanoma -56.2% | SK-MEL-28 melanoma -19.1%
inactive: SNB-19 CNS 11.5%
